Results from PubChem BioAssay AID1159580 (chemical genetic matrix, 2015).
In all, about 5,500 compounds went through this assay and about 2,000 (36%) were called active. Not shown: some 18% with an inconclusive outcome. No stated cut-off is given here; in the data, active means normalized growth mostly below about 0.91 (no sharp cut-off); inconclusive means no clear call, values can overlap the other calls; inactive means mostly above about 0.92. The list shows a part of the results.

Assay: chemical genetic growth profiling, strain panel (AID 1159580);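 further: tested at 20 µM; growth read once vehicle control cultures reached saturation at 30 °C; 1 = growth at the plate median or of vehicle wells; lower values mean less growth of the strain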
Conditions: growth OD

Measured: normalized growth

COc1cc(NS(=O)(=O)c2ccc(N)cc2)nc(OC)n1
inactive: S. cerevisiae deletion strains, locus YJR066W, strain TOR1, active compounds read low 0.933 | S. cerevisiae deletion strains, locus YKL009W, strain mrt4, active compounds read low 0.985 | S. cerevisiae deletion strains, locus YKL068W, active compounds read low 0.984 | S. cerevisiae deletion strains, locus YKL085W, strain MDH1 (second series), active compounds read low 0.991 | S. cerevisiae deletion strains, locus YKL085W, strain MDH1, active compounds read low 0.991 | S. cerevisiae deletion strains, locus YKL160W, strain elf1, active compounds read low 0.969 | S. cerevisiae deletion strains, locus YKL190W, strain CNB1, active compounds read low 0.999 | S. cerevisiae deletion strains, locus YKR001C, strain vps1, active compounds read low 1 | S. cerevisiae deletion strains, locus YKR026C, strain gcn3, active compounds read low 0.973 | S. cerevisiae deletion strains, locus YKR091W, strain srl3, active compounds read low 0.982 | S. cerevisiae deletion strains, locus YLL001W, strain dnm1, active compounds read low 0.982 | S. cerevisiae deletion strains, locus YLL026W, active compounds read low 0.992 | S. cerevisiae deletion strains, locus YLL041C, strain sdh2, active compounds read low 0.992 | S. cerevisiae deletion strains, locus YLR027C, strain aat2, active compounds read low 0.988 | S. cerevisiae deletion strains, locus YLR039C, strain RIC1, active compounds read low 0.997 | S. cerevisiae deletion strains, locus YLR058C, strain SHM2, active compounds read low 0.982 | S. cerevisiae deletion strains, locus YLR102C, strain apc9, active compounds read low 0.985 | S. cerevisiae deletion strains, locus YLR113W, strain HOG1, active compounds read low 0.961 | S. cerevisiae deletion strains, locus YLR221C, strain rsa3, active compounds read low 0.986 | S. cerevisiae deletion strains, locus YLR258W, strain gsy2, active compounds read low 0.979 | S. cerevisiae deletion strains, locus YLR262C, strain YPT6 (second series), active compounds read low 0.952 | S. cerevisiae deletion strains, locus YLR262C, strain YPT6, active compounds read low 0.97 | S. cerevisiae deletion strains, locus YLR268W, strain sec22, active compounds read low 0.98 | S. cerevisiae deletion strains, locus YLR320W, strain mms22, active compounds read low 0.972 | S. cerevisiae deletion strains, locus YLR330W, strain CHS5, active compounds read low 0.984 | S. cerevisiae deletion strains, locus YLR342W, strain FKS1 (second series), active compounds read low 0.95 | S. cerevisiae deletion strains, locus YLR342W, strain FKS1, active compounds read low 0.986 | S. cerevisiae deletion strains, locus YLR357W, strain rsc2, active compounds read low 0.921 | S. cerevisiae deletion strains, locus YLR370C, strain arc18, active compounds read low 0.977 | S. cerevisiae deletion strains, locus YLR371W, strain rom2, active compounds read low 0.982 | S. cerevisiae deletion strains, locus YLR384C, strain iki3, active compounds read low 0.97 | S. cerevisiae deletion strains, locus YLR418C, strain cdc73, active compounds read low 0.969 | S. cerevisiae deletion strains, locus YML016C, strain PPZ1, active compounds read low 0.983 | S. cerevisiae deletion strains, locus YML032C, strain rad52, active compounds read low 0.983 | S. cerevisiae deletion strains, locus YML120C, strain ndi1, active compounds read low 0.972 | S. cerevisiae deletion strains, locus YML124C, strain tub3, active compounds read low 0.988 | S. cerevisiae deletion strains, locus YMR058W, strain fet3, active compounds read low 0.996 | S. cerevisiae deletion strains, locus YMR078C, strain ctf18, active compounds read low 0.984 | S. cerevisiae deletion strains, locus YMR125W, strain sto1, active compounds read low 0.978 | S. cerevisiae deletion strains, locus YMR129W, active compounds read low 0.983 | S. cerevisiae deletion strains, locus YMR205C, strain PFK2, active compounds read low 0.971 | S. cerevisiae deletion strains, locus YMR223W, strain ubp8, active compounds read low 0.987 | S. cerevisiae deletion strains, locus YMR231W, strain pep5, active compounds read low 0.982 | S. cerevisiae deletion strains, locus YMR307W, strain GAS1, active compounds read low 0.933 | S. cerevisiae deletion strains, locus YNL067W, strain RPL9B, active compounds read low 1.01 | S. cerevisiae deletion strains, locus YNL071W, strain lat1, active compounds read low 0.975 | S. cerevisiae deletion strains, locus YNL153C, strain GIM3, active compounds read low 1.04 | S. cerevisiae deletion strains, locus YNL183C, strain NPR1, active compounds read low 0.943 | S. cerevisiae deletion strains, locus YNL209W, strain ssb2, active compounds read low 0.97 | S. cerevisiae deletion strains, locus YNL233W, strain BNI4, active compounds read low 1 | S. cerevisiae deletion strains, locus YNL248C, strain rpa49, active compounds read low 0.969 | S. cerevisiae deletion strains, locus YNL250W, strain rad50, active compounds read low 0.988 | S. cerevisiae deletion strains, locus YNL271C, strain bni1, active compounds read low 0.978 | S. cerevisiae deletion strains, locus YNL298W, strain CLA4, active compounds read low 0.962 | S. cerevisiae deletion strains, locus YNL307C, strain MCK1, active compounds read low 0.981 | S. cerevisiae deletion strains, locus YNL322C, strain KRE1 (second series), active compounds read low 0.976 | S. cerevisiae deletion strains, locus YNL322C, strain KRE1, active compounds read low 0.996 | S. cerevisiae deletion strains, locus YNR049C, strain mso1, active compounds read low 0.979 | S. cerevisiae deletion strains, locus YNR052C, strain pop2, active compounds read low 0.986 | S. cerevisiae deletion strains, locus YOL006C, strain TOP1, active compounds read low 1.05 | S. cerevisiae deletion strains, locus YOL012C, strain htz1 0.758 | S. cerevisiae deletion strains, locus YOL147C, strain pex11, active compounds read low 0.978 | S. cerevisiae deletion strains, locus YOR001W, strain rrp6, active compounds read low 0.988 | S. cerevisiae deletion strains, locus YOR061W, strain CKA2, active compounds read low 0.977 | S. cerevisiae deletion strains, locus YOR069W, strain VPS5, active compounds read low 0.985 | S. cerevisiae deletion strains, locus YOR070C, strain gyp1, active compounds read low 0.981 | S. cerevisiae deletion strains, locus YOR080W, strain dia2, active compounds read low 0.966 | S. cerevisiae deletion strains, locus YOR083W, strain WHI5, active compounds read low 0.981 | S. cerevisiae deletion strains, locus YOR106W, strain vam3, active compounds read low 0.977 | S. cerevisiae deletion strains, locus YOR136W, strain idh2, active compounds read low 0.991 | S. cerevisiae deletion strains, locus YOR144C, strain elg1, active compounds read low 0.992 | S. cerevisiae deletion strains, locus YOR184W, strain ser1, active compounds read low 0.991 | S. cerevisiae deletion strains, locus YOR231W, strain MKK1, active compounds read low 0.968 | S. cerevisiae deletion strains, locus YOR265W, strain rbl2, active compounds read low 0.992 | S. cerevisiae deletion strains, locus YOR270C, strain vph1, active compounds read low 0.965 | S. cerevisiae deletion strains, locus YOR290C, strain snf2, active compounds read low 0.991 | S. cerevisiae deletion strains, locus YOR316C, strain cot1, active compounds read low 0.988 | S. cerevisiae deletion strains, locus YPL051W, strain arl3, active compounds read low 0.973 | S. cerevisiae deletion strains, locus YPL055C, strain LGE1, active compounds read low 1.03 | S. cerevisiae deletion strains, locus YPL078C, strain atp4, active compounds read low 0.965 | S. cerevisiae deletion strains, locus YPL106C, strain sse1, active compounds read low 0.976 | S. cerevisiae deletion strains, locus YPL240C, strain hsp82, active compounds read low 0.98 | S. cerevisiae deletion strains, locus YPL241C, strain CIN2, active compounds read low 0.994 | S. cerevisiae deletion strains, locus YPL256C, strain CLN2, active compounds read low 0.966 | S. cerevisiae deletion strains, locus YPR119W, strain clb2, active compounds read low 0.989 | S. cerevisiae deletion strains, locus YPR141C, strain kar3, active compounds read low 0.982 | S. cerevisiae deletion strains, locus YPR163C, strain tif3, active compounds read low 0.973 | S. cerevisiae deletion strains, locus YPR167C, strain met16, active compounds read low 0.986 | S. cerevisiae deletion strains, strain wtn01, active compounds read low 0.981 | S. cerevisiae strains, strain wild type, active compounds read low 0.991
